VLA-4 allo ag: allosterically activates the human VLA-4 integrin | Jurkat cells, LDV-FITC binding, flow cytometry | 24,000 tested, under 10 active | P13612 | AID 528 | activation, % at 10 µM (by protocol);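 active = fluorescent ligand binding to cells raised by more than 40% of the manganese-induced maximum; inconclusive = compound's own fluorescence above 85% of the ligand control signal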
Target sequence (P13612 whole entry, looked up): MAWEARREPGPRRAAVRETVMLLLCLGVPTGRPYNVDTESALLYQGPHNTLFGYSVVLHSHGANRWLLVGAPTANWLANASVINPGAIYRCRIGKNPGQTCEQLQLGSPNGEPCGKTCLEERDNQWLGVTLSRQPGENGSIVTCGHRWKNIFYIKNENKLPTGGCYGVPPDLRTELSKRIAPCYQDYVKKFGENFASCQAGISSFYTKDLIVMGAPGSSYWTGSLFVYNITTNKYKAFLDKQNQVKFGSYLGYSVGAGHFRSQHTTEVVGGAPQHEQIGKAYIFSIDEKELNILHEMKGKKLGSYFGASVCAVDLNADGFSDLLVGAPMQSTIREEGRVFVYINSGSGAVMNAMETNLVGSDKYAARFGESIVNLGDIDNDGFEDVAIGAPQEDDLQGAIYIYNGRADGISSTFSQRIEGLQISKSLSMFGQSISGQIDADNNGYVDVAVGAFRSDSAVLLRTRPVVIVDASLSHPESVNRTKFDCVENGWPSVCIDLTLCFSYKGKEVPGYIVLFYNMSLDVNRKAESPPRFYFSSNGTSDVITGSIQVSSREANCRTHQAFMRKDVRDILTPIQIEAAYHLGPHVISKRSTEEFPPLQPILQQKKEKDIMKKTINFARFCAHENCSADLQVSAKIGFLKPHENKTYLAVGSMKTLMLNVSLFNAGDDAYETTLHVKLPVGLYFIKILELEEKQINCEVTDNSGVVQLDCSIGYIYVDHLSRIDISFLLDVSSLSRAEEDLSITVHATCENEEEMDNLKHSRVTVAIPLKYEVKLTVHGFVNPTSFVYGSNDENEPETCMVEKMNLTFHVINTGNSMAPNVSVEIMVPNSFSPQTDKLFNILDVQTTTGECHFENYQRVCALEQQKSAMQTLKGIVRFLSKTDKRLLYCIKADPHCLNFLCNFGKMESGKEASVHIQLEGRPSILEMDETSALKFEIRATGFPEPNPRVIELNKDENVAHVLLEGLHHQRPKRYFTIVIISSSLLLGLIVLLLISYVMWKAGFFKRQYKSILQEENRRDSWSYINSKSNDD
Prostate diff: promotes differentiation of LNCaP prostate cells; flow cytometry side scatter, 4 d; side scatter shift, % at 10 µM; 24,000 tested, 0.56% active;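 active = side scatter shift above 30%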;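 note: androgen-responsive LNCaP prostate cancer cells in charcoal-stripped serum medium; higher shift means more granular cells and more differentiation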
Autofluor Jurkat: counter-screen for VLA-4 integrin: compound autofluorescence in Jurkat cells; flow cytometry; hits give high values; 1 = vehicle-only cell background; fluorescence ratio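 (tested at 10 µM compound in the well)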; 24,000 tested, 0.61% active; AID 576;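 active = fluorescence ratio above 2.44, which is 1 plus 3 SD of all ratios; inconclusive = signal too bright to measure linearly, ratio around 10 or more; inactive = fluorescence ratio below 2.44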;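 note: green fluorescence of cells measured with 488 nm excitation and 530 nm emission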
VLA-4 antagonist: inhibitors of LDV-FITC ligand binding to Mn2+-activated human VLA-4 integrin; P13612; Jurkat cells, LDV-FITC binding with Mn2+, flow cytometry; 100% = Mn2+-driven binding gain fully reversed; inhibition, % at 10 µM (by protocol); 24,000 tested, 0.2% active;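 active = inhibition above 50%; inconclusive = compound itself fluorescent, judged against control cell fluorescence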
Each line names hits and unclear results; the compound was inactive in the other large screens. In the library only some 1.5% were active in any assay of this set; here they are far more common.

C=CCN(c1ccccc1)S(=O)(=O)c1ccc2c(c1)oc(=O)n2C	VLA-4 allo ag inconclusive, Autofluor Jurkat 2.5, VLA-4 antagonist inconclusive
Cc1cc2c(c(=O)n1C)C(Cc1ccccc1)C(C#N)=C(N)O2 (centres undefined)	none
CCc1cccc(Nc2cc(C)nc3nc(C)nn23)c1	none
COc1cccc2sc(Nc3nnc(-c4ccc(F)cc4)o3)nc12	VLA-4 antagonist 90 (no result: Prostate diff)
CCCc1noc2c1C(c1ccoc1)C(C#N)=C(N)N2 (centres undefined)	none
O=C1c2cccnc2C(=O)N1Cc1ccc(F)cc1	none
COc1ccccc1CNC(=O)N[C@@H](Cc1ccccc1)C(=O)O	none
CCOc1ccccc1C1C(C#N)=C(N)Nc2onc(-c3ccccc3)c21 (centres undefined)	VLA-4 antagonist 51
Cc1oc(-c2cccc(Cl)c2)nc1CN1CCC(C(=O)N2CCN(c3ccccn3)CC2)CC1	VLA-4 allo ag inconclusive, VLA-4 antagonist inconclusive
Cc1ccc(S(=O)(=O)NCCC(=O)NC2CCCC2)cc1	none
Cn1c(C(=O)NCCCN2CCN(c3ccccc3F)CC2)cc2c(=O)n(C)c3ccccc3c21	VLA-4 allo ag inconclusive, Prostate diff 70, VLA-4 antagonist inconclusive
Cc1oc(-c2ccc(Cl)cc2)nc1CN1CCC(C(=O)N2CCN(c3ccccn3)CC2)CC1	VLA-4 allo ag inconclusive, Prostate diff 43, VLA-4 antagonist inconclusive
Fc1cccc(Nc2cc(-n3cccn3)ncn2)c1	none
COc1ccc(-c2nc(C#N)c(NCCCN3CCOCC3)o2)cc1	VLA-4 allo ag inconclusive, VLA-4 antagonist inconclusive
Cn1nc(-c2ccc(Cl)cc2)c2cc(C(=O)NCCCN3CCCC3)sc21	Prostate diff 62
COC(=O)c1cc(S(=O)(=O)N2CCOCC2)ccc1Sc1ccccc1N	VLA-4 allo ag inconclusive, VLA-4 antagonist inconclusive
COC(=O)C1=C(C)N=c2s/c(=C/c3cccs3)c(=O)n2C1c1cccs1 (centres undefined)	Prostate diff 31
CCCCCn1c(=N)n(CC(O)COc2ccccc2OC)c2ccccc21 (centres undefined)	Prostate diff 34
CC(=O)c1ccc(OCC(O)CN2CCN(Cc3ccccc3)CC2)cc1 (centres undefined)	none
CCCCN(CC)S(=O)(=O)N1CCC(C(=O)NCc2ccc(F)cc2)CC1	none
Cc1noc(C)c1S(=O)(=O)Nc1ccc(C(=O)NC2CCCCC2)cc1	VLA-4 allo ag inconclusive, Autofluor Jurkat 3, VLA-4 antagonist inconclusive
COc1ccc(-c2oc3ncn(CCN4CCOCC4)c(=N)c3c2-c2ccc(OC)cc2)cc1	Prostate diff 34
CC1(CC(=O)O)SC(=O)NC1=O (centres undefined)	VLA-4 allo ag inconclusive, VLA-4 antagonist inconclusive
Cc1noc(C)c1S(=O)(=O)Nc1ccc(C(=O)NCCc2ccccc2)cc1	VLA-4 antagonist 55
O=c1cc(N2CCc3ccccc3C2)[nH]c(=O)n1C1CCCCC1	Prostate diff 62
Cc1ccc(OCC(O)Cn2c(=N)n(CCN3CCCCC3)c3ccccc32)cc1 (centres undefined)	Prostate diff 58
CCc1ccc(-c2nc(CN3CCC(C(=O)N4CCN(c5ccccn5)CC4)CC3)c(C)o2)cc1	VLA-4 allo ag inconclusive, VLA-4 antagonist inconclusive
Cc1ccc2c(c1)N(CC(=O)NC1CCCCC1C)C(=O)CO2 (centres undefined)	none
COc1ccc2c(c1)CCc1c(C(=O)Nc3cc(C)n(Cc4ccc(Cl)cc4)n3)noc1-2	Prostate diff 62
Cc1oc(-c2ccc(Cl)cc2)nc1CN1CCC(C(=O)NCCCN2CCOCC2)CC1	Prostate diff 63
CC1CCCN(C(=O)C2CCN(S(=O)(=O)c3cccc4cccnc34)CC2)C1 (centres undefined)	none
CCN(CC)c1ncnc2sc(C(=O)N3CCN(c4ccc(OC)cc4)CC3)c(C)c12	none
COc1ccccc1CNC(=O)c1ccc(NS(=O)(=O)c2c(C)noc2C)cc1	none
CC(=O)c1c(C)nc(-c2ccc(Cl)cc2)nc1N=CN(C)C	VLA-4 allo ag inconclusive, Autofluor Jurkat 3.2, VLA-4 antagonist inconclusive
C=CCn1c(SCC(=O)c2ccc(OC)cc2)nnc1C(C)NC(=O)c1cccs1 (centres undefined)	none
S=C(c1ccc(N2CCOCC2)cc1)N1CCCCC1	none
CCCN(CCC)CCCNS(=O)(=O)c1ccc2c(c1)oc(=O)n2C	VLA-4 allo ag inconclusive, Autofluor Jurkat 3.7, VLA-4 antagonist inconclusive
